Screening data from PubChem.
The sample as a whole holds a higher share of hits than the screen did.
CBX7 AlphaScr = inhibitors of human CBX7 binding to H3K27me3 peptide | O95931 | AlphaScreen His6-CBX7 / biotin-H3K27me3 peptide binding; hits give low values | normalised signal (fraction of DMSO) (test concentration not listed) | actives 1.1% (n = 66,000); in the data active = normalised signal below about 0.5
Target sequence (O95931 whole entry, looked up): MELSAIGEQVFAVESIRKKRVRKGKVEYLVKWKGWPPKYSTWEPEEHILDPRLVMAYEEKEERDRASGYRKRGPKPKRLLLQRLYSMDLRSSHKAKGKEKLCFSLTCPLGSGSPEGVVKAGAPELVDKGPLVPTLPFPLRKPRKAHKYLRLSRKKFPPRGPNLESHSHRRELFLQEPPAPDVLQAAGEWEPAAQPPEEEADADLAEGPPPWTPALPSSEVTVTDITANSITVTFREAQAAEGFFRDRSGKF
Numbers stand for hits; - = inactive.

SMILES	CBX7 AlphaScr
CCOc1cc2c(cc1OCC)-n1cccc1C(c1ccc(Cl)cc1)NC2 (stereo not drawn)	-
COc1ccc(CCNCc2cccnc2)cc1OC	-
COc1ccc(C2SCC(=O)Nc3c2c(C)nn3-c2ccccc2)cc1 (stereo not drawn)	-
O=C(c1ccccc1)c1cn(CCCOc2ccccc2)c2ccccc12	-
CCOC(=O)CN1C(=O)CN=C(c2ccccc2)c2cc(Cl)ccc21	-
COc1ccc(CCNCc2ccccn2)cc1OC	0.271
O=C(Nc1ccc(Br)cc1C(=O)c1ccccc1Cl)c1ccc(N2C(=O)CCC2=O)cc1	-
CN(C)c1ccc(C2SCC(=O)Nc3c2c(-c2ccccc2)nn3-c2ccccc2)cc1 (stereo not drawn)	0.418
CCOc1ccccc1CN(CCc1ccc2c(c1)OCO2)Cc1ccccc1OC	-
COc1ccc2[nH]c(C)c(CCNCc3cccnc3)c2c1	-
CCc1cccc(NC(=O)CN2C(=O)CN=C(c3ccccc3Cl)c3cc(Cl)ccc32)c1	-
CSc1cccc(NC(=O)CN2C(=O)CN=C(c3ccccc3)c3cc(Cl)ccc32)c1	-
COc1ccc2[nH]c(C)c(CCNCc3ccc4ccccc4n3)c2c1	-
COc1ccc2[nH]c(C)c(CCNCc3ccc(OC(F)(F)F)cc3)c2c1	0.419
Cc1ccc(-n2c(/C=C/c3cccc(F)c3)nc3ccccc3c2=O)cc1	-
COc1ccc(CCNCc2cc(OC)c3c(c2)OCO3)cc1	-
COc1ccc2[nH]c(C)c(CCNCc3cccc(C(F)(F)F)c3)c2c1	0.201
CCOc1ccc(CN(CCc2ccc3c(c2)OCO3)Cc2ccccc2)cc1	-
CCN1C[C@]2(COC)CC[C@H](OC)C34C5CC6[C@H](O)C5[C@](O)(C[C@@H]6OC)C(CC32)C14 (stereo partly drawn)	-
CCOc1cc(CNCCc2c(C)[nH]c3ccc(OC)cc23)ccc1OC	-
